Among all 5,500 compounds or so, about 2,000 (36%) were called active. Inconclusive results (about 18%) are left out. No stated cut-off is given here; in the data, active means normalized growth mostly below about 0.91 (no sharp cut-off); inconclusive means no clear call, values can overlap the other calls; inactive means mostly above about 0.92. The list shows a part of the results.
Assay: chemical genetic growth profiling, strain panel (AID 1159580);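 further: tested at 20 µM; growth read once vehicle control cultures reached saturation at 30 °C; 1 = growth at the plate median or of vehicle wells; lower values mean less growth of the strain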
Conditions: growth OD

Measured: normalized growth

CCN(CC)C(=O)c1cccc(C)c1
inactive: S. cerevisiae deletion strains, locus YKL009W, strain mrt4, active compounds read low 0.956 | S. cerevisiae deletion strains, locus YKL068W, active compounds read low 0.989 | S. cerevisiae deletion strains, locus YKL085W, strain MDH1 (second series), active compounds read low 1 | S. cerevisiae deletion strains, locus YKL085W, strain MDH1, active compounds read low 1 | S. cerevisiae deletion strains, locus YKL160W, strain elf1, active compounds read low 1.02 | S. cerevisiae deletion strains, locus YKL190W, strain CNB1, active compounds read low 0.988 | S. cerevisiae deletion strains, locus YKR001C, strain vps1, active compounds read low 1.01 | S. cerevisiae deletion strains, locus YKR026C, strain gcn3, active compounds read low 1.04 | S. cerevisiae deletion strains, locus YKR091W, strain srl3, active compounds read low 1.03 | S. cerevisiae deletion strains, locus YLL001W, strain dnm1, active compounds read low 1.03 | S. cerevisiae deletion strains, locus YLL026W, active compounds read low 1.04 | S. cerevisiae deletion strains, locus YLL041C, strain sdh2, active compounds read low 1.03 | S. cerevisiae deletion strains, locus YLR027C, strain aat2, active compounds read low 1.02 | S. cerevisiae deletion strains, locus YLR039C, strain RIC1, active compounds read low 1.06 | S. cerevisiae deletion strains, locus YLR058C, strain SHM2, active compounds read low 1 | S. cerevisiae deletion strains, locus YLR102C, strain apc9, active compounds read low 0.999 | S. cerevisiae deletion strains, locus YLR113W, strain HOG1, active compounds read low 0.975 | S. cerevisiae deletion strains, locus YLR221C, strain rsa3, active compounds read low 1.02 | S. cerevisiae deletion strains, locus YLR258W, strain gsy2, active compounds read low 1.04 | S. cerevisiae deletion strains, locus YLR262C, strain YPT6 (second series), active compounds read low 1.03 | S. cerevisiae deletion strains, locus YLR262C, strain YPT6, active compounds read low 1.02 | S. cerevisiae deletion strains, locus YLR268W, strain sec22, active compounds read low 0.978 | S. cerevisiae deletion strains, locus YLR320W, strain mms22, active compounds read low 1.04 | S. cerevisiae deletion strains, locus YLR330W, strain CHS5, active compounds read low 0.993 | S. cerevisiae deletion strains, locus YLR342W, strain FKS1 (second series), active compounds read low 0.987 | S. cerevisiae deletion strains, locus YLR342W, strain FKS1, active compounds read low 1.01 | S. cerevisiae deletion strains, locus YLR357W, strain rsc2, active compounds read low 1.09 | S. cerevisiae deletion strains, locus YLR370C, strain arc18, active compounds read low 1.03 | S. cerevisiae deletion strains, locus YLR371W, strain rom2, active compounds read low 0.982 | S. cerevisiae deletion strains, locus YLR384C, strain iki3, active compounds read low 1.06 | S. cerevisiae deletion strains, locus YLR418C, strain cdc73, active compounds read low 1.05 | S. cerevisiae deletion strains, locus YML016C, strain PPZ1, active compounds read low 1.01 | S. cerevisiae deletion strains, locus YML032C, strain rad52, active compounds read low 0.995 | S. cerevisiae deletion strains, locus YML120C, strain ndi1, active compounds read low 1.02 | S. cerevisiae deletion strains, locus YML124C, strain tub3, active compounds read low 0.998 | S. cerevisiae deletion strains, locus YMR058W, strain fet3, active compounds read low 1.04 | S. cerevisiae deletion strains, locus YMR078C, strain ctf18, active compounds read low 0.994 | S. cerevisiae deletion strains, locus YMR125W, strain sto1, active compounds read low 1.03 | S. cerevisiae deletion strains, locus YMR129W, active compounds read low 1.03 | S. cerevisiae deletion strains, locus YMR205C, strain PFK2, active compounds read low 1.06 | S. cerevisiae deletion strains, locus YMR223W, strain ubp8, active compounds read low 1 | S. cerevisiae deletion strains, locus YMR231W, strain pep5, active compounds read low 1.03 | S. cerevisiae deletion strains, locus YMR263W, strain SAP30, active compounds read low 0.999 | S. cerevisiae deletion strains, locus YMR307W, strain GAS1, active compounds read low 1.02 | S. cerevisiae deletion strains, locus YNL067W, strain RPL9B, active compounds read low 1 | S. cerevisiae deletion strains, locus YNL071W, strain lat1, active compounds read low 1.02 | S. cerevisiae deletion strains, locus YNL128W, strain TEP1, active compounds read low 1 | S. cerevisiae deletion strains, locus YNL153C, strain GIM3, active compounds read low 0.999 | S. cerevisiae deletion strains, locus YNL183C, strain NPR1, active compounds read low 0.924 | S. cerevisiae deletion strains, locus YNL209W, strain ssb2, active compounds read low 1.02 | S. cerevisiae deletion strains, locus YNL233W, strain BNI4, active compounds read low 1.01 | S. cerevisiae deletion strains, locus YNL248C, strain rpa49, active compounds read low 1.02 | S. cerevisiae deletion strains, locus YNL250W, strain rad50, active compounds read low 0.994 | S. cerevisiae deletion strains, locus YNL271C, strain bni1, active compounds read low 1 | S. cerevisiae deletion strains, locus YNL298W, strain CLA4, active compounds read low 0.987 | S. cerevisiae deletion strains, locus YNL307C, strain MCK1, active compounds read low 1.01 | S. cerevisiae deletion strains, locus YNL322C, strain KRE1 (second series), active compounds read low 1.03 | S. cerevisiae deletion strains, locus YNL322C, strain KRE1, active compounds read low 1 | S. cerevisiae deletion strains, locus YNR049C, strain mso1, active compounds read low 1.03 | S. cerevisiae deletion strains, locus YNR052C, strain pop2, active compounds read low 0.987 | S. cerevisiae deletion strains, locus YOL006C, strain TOP1, active compounds read low 1.03 | S. cerevisiae deletion strains, locus YOL012C, strain htz1 0.893 | S. cerevisiae deletion strains, locus YOL147C, strain pex11, active compounds read low 0.998 | S. cerevisiae deletion strains, locus YOR001W, strain rrp6, active compounds read low 1.04 | S. cerevisiae deletion strains, locus YOR061W, strain CKA2, active compounds read low 1 | S. cerevisiae deletion strains, locus YOR069W, strain VPS5, active compounds read low 1.01 | S. cerevisiae deletion strains, locus YOR070C, strain gyp1, active compounds read low 1.02 | S. cerevisiae deletion strains, locus YOR080W, strain dia2, active compounds read low 1.04 | S. cerevisiae deletion strains, locus YOR083W, strain WHI5, active compounds read low 1.01 | S. cerevisiae deletion strains, locus YOR106W, strain vam3, active compounds read low 0.998 | S. cerevisiae deletion strains, locus YOR136W, strain idh2, active compounds read low 0.999 | S. cerevisiae deletion strains, locus YOR144C, strain elg1, active compounds read low 0.993 | S. cerevisiae deletion strains, locus YOR184W, strain ser1, active compounds read low 0.978 | S. cerevisiae deletion strains, locus YOR231W, strain MKK1, active compounds read low 0.971 | S. cerevisiae deletion strains, locus YOR265W, strain rbl2, active compounds read low 1.03 | S. cerevisiae deletion strains, locus YOR270C, strain vph1, active compounds read low 1.08 | S. cerevisiae deletion strains, locus YOR290C, strain snf2, active compounds read low 1.01 | S. cerevisiae deletion strains, locus YOR316C, strain cot1, active compounds read low 0.995 | S. cerevisiae deletion strains, locus YPL051W, strain arl3, active compounds read low 1.02 | S. cerevisiae deletion strains, locus YPL055C, strain LGE1, active compounds read low 0.951 | S. cerevisiae deletion strains, locus YPL078C, strain atp4, active compounds read low 1.03 | S. cerevisiae deletion strains, locus YPL106C, strain sse1, active compounds read low 1.11 | S. cerevisiae deletion strains, locus YPL240C, strain hsp82, active compounds read low 1.02 | S. cerevisiae deletion strains, locus YPL241C, strain CIN2, active compounds read low 0.991 | S. cerevisiae deletion strains, locus YPL256C, strain CLN2, active compounds read low 0.983 | S. cerevisiae deletion strains, locus YPR119W, strain clb2, active compounds read low 1 | S. cerevisiae deletion strains, locus YPR141C, strain kar3, active compounds read low 1 | S. cerevisiae deletion strains, locus YPR163C, strain tif3, active compounds read low 0.996 | S. cerevisiae deletion strains, locus YPR167C, strain met16, active compounds read low 0.999 | S. cerevisiae deletion strains, strain wtn01, active compounds read low 0.988 | S. cerevisiae strains, strain wild type, active compounds read low 1
